The panel holds about 79,000 compounds, 15% with a hit somewhere; the sample as a whole holds those more often. Activity calls are given as the source filed them. Cut-off read from the data, not from the text of the source: active = growth inhibition above about 70%; inactive = the rest.
What was measured:
[1] = NCI Yeast Anticancer Drug Screen. Data for the rad52 strain (AID 147);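 note: 0% = growth of vehicle-treated control cultures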; details: S. cerevisiae rad52 mutant growth inhibition, stronger effect = higher value
Summary of the method: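 Here a repair-compromised yeast strain receives each compound; its growth is then quantified and normalised to vehicle-only controls.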

[2] = NCI Yeast Anticancer Drug Screen. Data for the wt1 strain (AID 149);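 note: 0% = growth of vehicle-treated wt1 cultures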; details: S. cerevisiae wt1 strain (SPY 50644) growth inhibition, stronger effect = higher value
Summary of the method: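 Compounds are added to wt1 yeast cultures. Growth is then measured. Inhibition is expressed relative to vehicle-treated controls.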

[3] = NCI Yeast Anticancer Drug Screen. Data for the rad50EPP+ strain (AID 151);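 note: 0% = growth of vehicle-treated control cultures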; details: S. cerevisiae rad50 mutant strain, stronger effect = higher value
Summary of the method: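 Read-out is yeast growth inhibition relative to vehicle; cells used were the rad50EPP+ strain.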

[4] = NCI Yeast Anticancer Drug Screen. Data for the mgt1 strain (AID 153); details: S. cerevisiae mgt1 mutant growth inhibition, stronger effect = higher value
Summary of the method: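 Measured: inhibition of mgt1 yeast growth by compound, normalized to vehicle-treated cultures.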

[5] = NCI Yeast Anticancer Drug Screen. Data for the mec2-1 strain (AID 157); details: S. cerevisiae mec2-1 strain, stronger effect = higher value
Summary of the method: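 Using mec2-1 yeast: add compound, measure growth, express inhibition versus vehicle-treated cultures.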

[6] = NCI Yeast Anticancer Drug Screen. Data for the rad14 strain (AID 159);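 note: 0% = growth of vehicle-treated control cultures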; details: S. cerevisiae rad14 strain growth inhibition, stronger effect = higher value
Summary of the method: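 A mutant yeast strain defective in DNA damage repair is treated with compound; inhibition of its growth is scored against untreated, vehicle-exposed cultures.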

[7] = NCI Yeast Anticancer Drug Screen. Data for the sgs1 mgt1 strain (AID 161);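 note: 0% = growth of cultures given vehicle only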; details: S. cerevisiae sgs1 mgt1 strain, stronger effect = higher value
Summary of the method: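 Compounds are added to genetically altered yeast, and growth is compared with cultures given vehicle alone to give percent inhibition.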

[8] = NCI Yeast Anticancer Drug Screen. Data for the CLN2oe strain (AID 163);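 note: 0% = growth of vehicle-only control cultures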; details: S. cerevisiae CLN2oe strain, stronger effect = higher value
Summary of the method: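 Whole-cell yeast growth assay. A strain engineered for altered cell-cycle control received compound, and inhibition relative to vehicle-treated cultures was recorded.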

[9] = NCI Yeast Anticancer Drug Screen. Data for the cln2 rad14 strain (AID 165);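 note: 0% = growth equal to vehicle treated cultures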; details: S. cerevisiae cln2 rad14 strain, stronger effect = higher value
Summary of the method: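 Yeast strain cln2 rad14, bearing defects in cell cycle control and DNA repair, serves as the test system; values reflect growth inhibition compared with vehicle.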

[10] = NCI Yeast Anticancer Drug Screen. Data for the bub3 strain (AID 167); details: S. cerevisiae bub3 mutant strain, stronger effect = higher value
Summary of the method: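 Steps: expose the mutant yeast strain to compound; grow alongside vehicle-treated cultures; measure growth; express inhibition against the vehicle cultures.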

[11] = NCI Yeast Anticancer Drug Screen. Data for the wt2 strain (AID 169);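 note: 0% = growth of vehicle-treated yeast cultures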; details: S. cerevisiae wt2 strain growth inhibition, stronger effect = higher value
Summary of the method: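 Treated yeast vs. vehicle-treated yeast: growth inhibition determined.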

[12] = NCI Yeast Anticancer Drug Screen. Data for the mlh1 strain (AID 171);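 note: 0% = growth of vehicle-treated control cultures of the same strain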; details: S. cerevisiae mlh1 strain growth inhibition, stronger effect = higher value
Summary of the method: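 A yeast strain with a defined genetic lesion serves as the test organism. Cultures receive compound or vehicle, and growth is measured.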

[13] = NCI Yeast Anticancer Drug Screen. Data for the sgs1 strain (AID 173);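 note: 0% = growth of vehicle-only control cultures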; details: S. cerevisiae sgs1 mutant, stronger effect = higher value
Summary of the method: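 A genetically defined yeast mutant is incubated with the test compound, and its growth is compared to that of the same strain given vehicle.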

[14] = NCI Yeast Anticancer Drug Screen. Data for the mlh1 rad18 strain (AID 175); details: S. cerevisiae mlh1 rad18 strain growth inhibition, stronger effect = higher value
Summary of the method: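 Steps: expose repair-defective yeast to compound; measure growth; express inhibition against vehicle-treated controls.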

[15] = NCI Yeast Anticancer Drug Screen. Data for the rad50 strain (AID 155);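 note: 0% = growth of vehicle-only cultures of the same strain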; details: S. cerevisiae rad50 strain growth inhibition, stronger effect = higher value
Summary of the method: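 Inhibition values express reduced yeast growth in compound-treated cultures relative to vehicle-treated controls.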

[16] = NCI Yeast Anticancer Drug Screen. Data for the rad18 strain (AID 177); details: S. cerevisiae rad18 mutant growth inhibition, stronger effect = higher value
Summary of the method: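 Measured value is growth inhibition of a yeast strain bearing a DNA repair alteration, referenced to vehicle-treated cells.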

[17] = at 5.0 µM (retest, dose inferred, filed as 0.5)
[18] = at 50.0 µM (retest, dose inferred, filed as 5.0)

Measured: growth inhibition

CC(C)/C(Cl)=N\OC(=O)Nc1ccc(F)cc1F
active: [1]; at 100.0 µM 75% | [3]; at 100.0 µM 85% | [4]; at 100.0 µM 96% | [5]; [18] 83% | [5]; at 50.0 µM 72.4% | [5]; at 100.0 µM 95% | [7]; at 50.0 µM 70.8% | [10]; at 11.0 µM 70% | [10]; at 33.0 µM 90% | [10]; [18] 97% | [10]; at 50.0 µM 82.1% | [10]; at 100.0 µM 98% | [13]; at 100.0 µM 83%
inactive: [1]; at 1.2 µM 1% | [1]; at 3.7 µM 7% | [1]; at 11.0 µM 15% | [1]; at 33.0 µM 28% | [2]; at 1.2 µM 2% | [2]; at 3.7 µM 1% | [2]; at 11.0 µM -2% | [2]; at 33.0 µM -1% | [2]; at 100.0 µM 6% | [3]; at 1.2 µM 7% | [3]; at 3.7 µM 13% | [3]; at 11.0 µM 25% | [3]; at 33.0 µM 54% | [4]; at 1.2 µM 3% | [4]; at 3.7 µM 1% | [4]; at 11.0 µM 4% | [4]; at 33.0 µM 13% | [5]; at 1.2 µM 5% | [5]; at 3.7 µM 9% | [5]; [17] 4% | [5]; at 11.0 µM 13% | [5]; at 33.0 µM 28% | [6]; at 1.2 µM 0% | [6]; at 3.7 µM 3% | [6]; at 11.0 µM 9% | [6]; at 33.0 µM 17% | [6]; at 100.0 µM 37% | [7]; [17] -12% | [7]; [18] 69% | [8]; at 1.2 µM 7% | [8]; at 3.7 µM 11% | [8]; at 11.0 µM 12% | [8]; at 33.0 µM 12% | [8]; at 100.0 µM 24% | [9]; [17] -1% | [9]; [18] 38% | [9]; at 50.0 µM 44.8% | [10]; at 1.2 µM 23% | [10]; at 3.7 µM 38% | [10]; [17] 27% | [11]; at 1.2 µM 0% | [11]; at 3.7 µM 0% | [11]; at 11.0 µM 2% | [11]; at 33.0 µM 12% | [11]; at 100.0 µM 63% | [12]; at 1.2 µM 0% | [12]; at 3.7 µM 6% | [12]; at 11.0 µM 9% | [12]; at 33.0 µM 16% | [12]; at 100.0 µM 53% | [13]; at 1.2 µM -1% | [13]; at 3.7 µM 0% | [13]; at 11.0 µM 4% | [13]; at 33.0 µM 27% | [14]; [17] -29% | [14]; [18] 69% | [14]; at 50.0 µM 58%

CCOC1=C/C(=N\Nc2ccc([N+](=O)[O-])cc2)CCC1
inactive: [1]; at 1.2 µM 0% | [1]; at 3.7 µM 8% | [1]; at 11.0 µM 29% | [1]; at 33.0 µM 69% | [1]; at 100.0 µM 26% | [2]; at 1.2 µM 0% | [2]; at 3.7 µM 7% | [2]; at 11.0 µM 9% | [2]; at 33.0 µM 24% | [2]; at 100.0 µM 18% | [3]; at 1.2 µM 3% | [3]; at 3.7 µM 20% | [3]; at 100.0 µM 58% | [4]; at 1.2 µM 3% | [4]; at 3.7 µM 9% | [4]; at 11.0 µM 18% | [4]; at 33.0 µM 22% | [4]; at 100.0 µM 10% | [15]; at 1.2 µM 3% | [15]; at 3.7 µM 10% | [15]; [17] 17% | [15]; at 11.0 µM 22% | [15]; at 33.0 µM 30% | [15]; [18] 51% | [15]; at 50.0 µM 23.4% | [15]; at 100.0 µM 10% | [5]; at 1.2 µM 0% | [5]; at 3.7 µM 5% | [5]; [17] 1% | [5]; at 11.0 µM 19% | [5]; at 33.0 µM 31% | [5]; [18] 67% | [5]; at 50.0 µM 37.9% | [5]; at 100.0 µM 11% | [7]; [17] 10% | [7]; [18] 21% | [7]; at 50.0 µM 48.6% | [8]; at 1.2 µM -1% | [8]; at 3.7 µM -6% | [8]; at 11.0 µM 21% | [8]; at 33.0 µM 15% | [8]; at 100.0 µM -5% | [9]; [17] 5% | [9]; [18] 10% | [9]; at 50.0 µM 29.5% | [10]; at 1.2 µM -3% | [10]; at 3.7 µM 4% | [10]; [17] -1% | [10]; at 11.0 µM 11% | [10]; at 33.0 µM 15% | [10]; [18] 33% | [10]; at 100.0 µM 18% | [11]; at 1.2 µM -1% | [11]; at 3.7 µM 3% | [11]; at 11.0 µM 7% | [11]; at 33.0 µM 24% | [11]; at 100.0 µM 11% | [12]; at 1.2 µM 0% | [12]; at 3.7 µM 5% | [12]; at 11.0 µM 11% | [12]; at 33.0 µM 17% | [12]; at 100.0 µM 7% | [13]; at 1.2 µM 1% | [13]; at 3.7 µM 3% | [13]; at 11.0 µM 18% | [13]; at 33.0 µM 50% | [13]; at 100.0 µM 20% | [14]; [17] 21% | [14]; at 50.0 µM 41.7% | [16]; at 1.2 µM 4% | [16]; at 3.7 µM 8% | [16]; at 11.0 µM 30% | [16]; at 33.0 µM 62% | [16]; at 100.0 µM 55%
active: [3]; at 11.0 µM 70% | [3]; at 33.0 µM 87% | [10]; at 50.0 µM 95% | [14]; [18] 87%

From PubChem BioAssay (NCI)
